In PubChem BioAssay (NCATS) one finds Potency data, which are given here for 40 compounds.

A number with no mark means an inactive call. How the calls were made is not given here. A value given as a limit tells only on which side of the number the result lay.
Potency means the concentration at half of the fitted maximal effect.

The test deals with HIV-1 nucleocapsid protein NCp7 (binding to TG oligonucleotide). In words: HIV Nucleocapsid (AID 346).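 Further: potency is for inhibitors that block NC binding and lower polarization.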 The note with it: HIV-1 NC / fluorescein-TGTGTGTG probe, fluorescence polarization. The procedure: NCGC Assay Overview: HIV-1 nucleocapsid protein (HIV-1 NC) is a small (6.5 kDa) basic zinc-finger protein which participates in packaging of viral genomic RNA. The spacing and metal-chelating residues (3 Cys, 1 His) of the Cys-X2-Cys-X4-His-X4-Cys Zn fingers are conserved among all known retroviruses (J. Med. Chem. 1998, 41, 1371-1381). HIV-1 NC was assayed for its binding to the consensus sequence single-stranded 5'-TGTGTGTG. […] High salt was included to increase the stringency of binding and inhibitor screen. Reducing agents and zinc were present to stabilize the nucleocapsid zinc-finger protein.
NCGC Assay Protocol Summary: Buffer. Hepes pH 7.5, 250mM NaCl, 1uM ZnCl2. 0.004% polyethylene glycol 20000. TCEP (100 uM) and 2-Mercaptoethanol (5 mM), added fresh the day of the experiment. Reagents/Controls. 10 nM TG4xF only in columns 3 and 4 as negative control. 10 nM TG4xF/100 nM HIV-1 NC in columns 1, 2, 5-48. Titration of control compound NSC-13778 (from 20 mM, then 1:2) pin-transferred to column 2. Assay Steps. Two uL of reagents were dispensed to 1536-well Kalypsys black plates. The plates were centrifuged for 1 min at 1000 rpm. Compounds and controls (20 nL) were transferred via Kalypsys PinTool. The plates were incubated for 1 hr at room temperature, and then read on ViewLux (Perkin-Elmer). High-throughput CCD imager using fluorescein polarization filter set and 45 seconds exposure time.
Background: In fluorescence polarisation assays a small probe gives low polarisation when free and higher when bound to something large.
Consider `CC(C)CN1CC[C@@]2(CCCN(C(=O)Oc3ccccc3)C2)C1`, for which the Potency is greater than 20 µM. Next, `N#Cc1ccc(CN2CC[C@@]3(CCCNC3)C2)cc1`: greater than 20 µM.

Regarding `c1cc(N2CCCC3(CCNCC3)C2)ccn1`, the Potency was greater than 20 µM.

For the compound `CC(C)NC(=O)N1CC[C@@]2(CCCNC2)C1`, the Potency was greater than 20 µM. On to `O=C(Oc1ccccc1)N1CCC[C@@]2(CCN(C(c3ccccc3)c3ccccc3)C2)C1`, for which the Potency is greater than 20 µM.

`CN1CCCC2(CCN(C(=O)c3ccco3)CC2)C1`: the Potency was greater than 20 µM. Regarding `CN1CC[C@@]2(CCCN(C(=O)Oc3ccccc3)C2)C1`, the Potency is greater than 20 µM. In the case of `O=C(Oc1ccccc1)N1CCC[C@@]2(CCN(Cc3ccccc3)C2)C1`, the Potency is greater than 20 µM. Next, `O=C(c1csnn1)N1CCC2(CC1)CN(Cc1ccncc1)C2`: greater than 20 µM. Regarding `O=C(Nc1cccc(F)c1)N1CCC2(CC1)CCN(C(=O)Oc1ccccc1)CC2`, the Potency was greater than 20 µM. Then `c1csc(CN2CCC3(CCNCC3)CC2)n1`, with greater than 20 µM; and `O=C(Oc1ccccc1)N1CCC2(CCCN(C(c3ccccc3)c3ccccc3)C2)CC1`, with greater than 20 µM. Next, `Cc1nc2cnc(N3CCNCC3)nc2n(C)c1=O`: greater than 20 µM; `O=C(Nc1ccccc1)N1CCC2(CC1)CCN(C(=O)Oc1ccccc1)CC2`: greater than 20 µM.

`Cc1noc(C)c1C(=O)N1CCC[C@@]2(CCN(CC(C)C)C2)C1`: the Potency was greater than 20 µM. Turning to `Cc1noc(C)c1C(=O)N1CCC2(CCCN(CC(C)C)C2)CC1`, the Potency is greater than 4 µM. Turning to `c1csc(CN2CC[C@@]3(CCCNC3)C2)n1`, the Potency was greater than 20 µM. Then `COc1ccccc1CN1CC[C@@]2(CCCN(C(=O)Oc3ccccc3)C2)C1`, with greater than 20 µM; and `O=C(c1csnn1)N1CCC[C@@]2(CCN(Cc3ccncc3)C2)C1`, with greater than 20 µM; and `O=C(Oc1ccccc1)N1CCC2(CCN(Cc3nccs3)CC2)CC1`, with greater than 20 µM. Next, `O=C(Nc1cccc(F)c1)N1CC[C@@]2(CCCN(C(=O)Oc3ccccc3)C2)C1`: greater than 20 µM; `O=C(Nc1ccccc1)N1CC2(CCN(C(=O)Oc3ccccc3)CC2)C1`: greater than 20 µM.

Turning to `N#Cc1ccc(CN2CCCC3(CCN(C(=O)Oc4ccccc4)CC3)C2)cc1`, the Potency is greater than 20 µM.

For `O=C(Nc1ccccc1)N1CC[C@@]2(CCCN(C(=O)Oc3ccccc3)C2)C1`, the Potency was greater than 20 µM. `N#Cc1cccc(NC(=O)N2CC[C@@]3(CCCN(C(=O)Oc4ccccc4)C3)C2)c1`: the Potency is greater than 4 µM. Then `O=C(Oc1ccccc1)N1CCC2(CCN(Cc3ccccc3)CC2)CC1`, with greater than 20 µM; and `Cc1ccccc1-c1cncnc1NCCc1cnc[nH]1`, with greater than 20 µM; and `c1ccc(N2CCC3(CCNCC3)CC2)cc1`, with greater than 20 µM.

As to `CN1CCCC2(CCN(C(=O)c3ccncc3)CC2)C1`, the Potency is greater than 20 µM. Then `c1cc(CN2CCCC3(CCNCC3)C2)ccn1`, with greater than 20 µM; and `O=C(Oc1ccccc1)N1CCC2(CCN(Cc3ccncc3)CC2)CC1`, with greater than 20 µM. Next, `O=C(c1ccco1)N1CCC[C@@]2(CCN(Cc3ccncc3)C2)C1`: greater than 20 µM; `O=C(Oc1ccccc1)N1CCC[C@@]2(CCN(Cc3cc(C(F)(F)F)cc(C(F)(F)F)c3)C2)C1`: greater than 20 µM.

Regarding `CC(C)CN1CCC2(CC1)CCN(C(=O)Oc1ccccc1)CC2`, the Potency was greater than 20 µM. Then `CN1CCC2(CC1)CCN(C(=O)c1ccco1)CC2`, with greater than 20 µM; and `c1cnc(N2CC3(CCNCC3)C2)nc1`, with greater than 20 µM; and `CC(C)NC(=O)N1CCC2(CC1)CCN(C(=O)Oc1ccccc1)CC2`, with greater than 20 µM. Then `CN1CC[C@@]2(CCCN(C(=O)c3ccco3)C2)C1`, with greater than 20 µM; and `c1ccc(N2CC3(CCNCC3)C2)cc1`, with greater than 20 µM; and `COC(=O)N1CCC2(CCCN(C)C2)CC1`, with greater than 20 µM.
